In all, about 2,400 compounds went through this assay and about 820 (34%) were called active. Not all results are given here. Values without a mark were called inactive.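 How the source made its calls: active means inhibition of at least 50% at 20 µM in any single replicate; inactive means the rest.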

In the test the test system is glucose-6-phosphate dehydrogenase-6-phosphogluconolactonase (PfGluPho), Plasmodium falciparum 3D7. Description: malaria parasite PfGluPho enzyme inhibition – biochemical, fluorescence intensity, single concentration, confirmation (AID 504753).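 Further: 0% = DMSO with substrate and 100% = DMSO lacking glucose-6-phosphate substrate.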 The conditions noted are these: recombinant PfGluPho, NADPH-diaphorase-resazurin fluorescence; at 20 µM; hits give high values. On the technique in general: Alamar Blue is a resazurin reagent that responds to reducing activity.
A word on the inhibition: it is the drop in the measured response relative to a control, in per cent. Take `CC(C)(C)NC(=O)COc1ccc(CNc2ccc3[nH]c(=O)[nH]c3c2)cc1`: the inhibition is 66.8% (active).

Take `O=C(Nc1nc(-c2ccncc2)cs1)C1COc2ccccc2O1` (configuration not stated): the inhibition was 52.1% (active).

As to `COc1ccc(Cl)cc1-n1c(=S)sc2c(=O)n(-c3ccc(F)cc3)c(SCC(=O)O)nc21`, the inhibition is 34.5%.

Regarding `O=C(Nc1nnc(S(=O)(=O)N2CCCCCC2)s1)c1cccc(Br)c1`, the inhibition is 55.3% (active).

As to `O=C1C=CC(=O)N1c1ccc(N2CCCCC2)cc1`, the inhibition was 63.8% (active).

Consider `Oc1c(C=Nc2cccc3nsnc23)ccc2ccccc12`, for which the inhibition was 27.2%.

In the case of `CCN1CCCC1CNC(=O)c1ccc2c(c1)NC(=O)/C(=C\c1ccccc1F)S2` (configuration not stated), the inhibition was 110% (active).

On to `O=c1[nH]c2ccccc2n2c(-c3ccccc3)nnc12`, for which the inhibition was 102% (active).

On to `Cc1ccc(C(=O)/C=C/c2c(C)nn(-c3ccccc3)c2Cl)cc1`, for which the inhibition was -5.72%.

`COc1cccc(NC(=O)NCc2ccc(F)cc2)c1`: the inhibition was -14.2%.

In the case of `CCOc1ccccc1Nc1ccc2nonc2c1[N+](=O)[O-]`, the inhibition was 45.4%.

As for `COc1cc(OC)c(C(=O)Nc2ccc(N(C)C)cc2)cc1OC`, the inhibition is 15.6%.

`Nc1ccc2nc3c(=O)[nH]c(=S)[nH]c3nc2c1`: the inhibition is 23.1%.

Take `O=c1c2c(nc3cc(-c4cccc(Cl)c4)[nH]n13)CCCC2`: the inhibition is 41.6%.

Turning to `Cc1ccc2nc(-c3ccc(Br)cc3)cn2c1`, the inhibition was 40.1%.

Regarding `NC(=O)c1c(Nc2nc3c(F)cccc3s2)sc2c1CCCC2`, the inhibition is 2.29%.

Consider `COc1ccc(CC(=O)NCC(=O)N/N=C/c2cc(Br)ccc2OC)cc1`, for which the inhibition is 70.9% (active).

With `O=[N+]([O-])c1ccc(N2CCN(c3ccc(O)cc3)CC2)c(Cl)c1`, the inhibition is 8.94%.

As for `CCN(CC)c1ccc2oc(=O)c(C)nc2c1`, the inhibition is 97.5% (active).

As for `S=c1[nH]nc(-c2cc(-c3ccsc3)n[nH]2)n1-c1ccccc1`, the inhibition was 12.6%.

Turning to `CCOc1ccccc1/C=N/NC(=O)CNC(=O)COc1ccccc1`, the inhibition was 104% (active).

Regarding `Cc1cc(Nc2ccc(Cl)cc2)nc(N2CCOCC2)n1`, the inhibition was 11.2%.

In the case of `CCc1c(C)[nH]c(=S)c(C#N)c1C`, the inhibition was 46%.

For the molecule `S=c1[nH]nc(-c2cc(-c3ccccc3)n[nH]2)n1/N=C/c1c2ccccc2cc2ccccc12`, the inhibition was -2.97%.

`O=[N+]([O-])c1ccc(C=Nc2ccc(Cl)cc2Cl)s1`: the inhibition is 4.17%.

In the case of `Cn1c(-c2ccco2)nc2cc3ccccc3cc21`, the inhibition is 22.1%.

On to `C=C1c2cccc(OC)c2O[C@H](C(=O)OCC)[C@@H]1CCCCCC`, for which the inhibition was -4.41%.
